According to PubChem BioAssay (Tox21):
Records with an inconclusive call do not appear. A number with no mark means an inactive call. Active and inactive are the calls of the source. The call rests on the fitted dose curve; in most records, active means well fitted cell-killing curve with a large enough effect in the repeat runs; inconclusive means weak or mixed curves, or effect the other way; inactive means flat fitted curve, though single readings scatter.

assay: qHTS RealTime-Glo MT Cell Viability Assay in HepG2 cells - 40 hour (AID 1224870); settings: RealTime-Glo luminescence; series mostly up to 76.8 µM; activity change, negative = cytotoxic: at the top concentration; further: nearly all actives have a fitted effect of over 50% in size
Outline: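 Real-time viability: cells seeded at 600 per well together with NanoLuc and cell-permeant prosubstrate, compounds added after 5 h incubation. Luminescence tracked at 0, 8, 16, 24, 32 and 40 h of exposure.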
On the % scale 0 is the no-effect control and ±100 the full control effect; potency means the concentration at half of the fitted maximal effect.

Compound	activity change, negative = cytotoxic	Potency
CCC(C)COC(C)=O (stereo unspecified)	1.64%	
CN(C)CCC=C1c2ccccc2C=Cc2ccccc21	-12.4% [at 35.3 µM]	
C1COC1	0.73%	
O=Cc1c2ccccc2c(Cl)c2ccccc12	0.183% [at 35.3 µM]	
CC(C)(O)c1ccc(CNC(=O)c2cccnc2Oc2ccc3nonc3c2)cc1	-0.92%	
COc1ccccc1Oc1c(NS(=O)(=O)c2ccc(C(C)(C)C)cc2)nc(-c2ncccn2)nc1OCCO	-5.58% [at 35.3 µM]	
C=COCC(C)C	2.77%	
C[C@@H]1CN(CCCn2c3ccccc3c3ccccc32)C[C@H](C)N1		23.9 µM (active)
C[C@]1(Cn2ccnn2)[C@H](C(=O)O)N2C(=O)C[C@H]2S1(=O)=O	-0.934% [at 35.3 µM]	
Cc1cc(C)cc(N)c1	-6.71%	
CC1CC(OC(=O)C(O)c2ccccc2)CC(C)(C)N1C (stereo unspecified)	0.0816% [at 35.3 µM]	
O=C(O)c1cccc(-c2noc(-c3ccccc3F)n2)c1	3.31% [at 35.3 µM]	
CCCCN(CCCC)C(C(N)=O)c1ccc(OC)cc1 (stereo unspecified)	-0.467% [at 35.3 µM]	
CC1=C(CC=O)C(C)(C)CCC1	-0.947%	
CC(C)=CCC/C(C)=C/CC/C(C)=C/CCC(=O)OC/C=C(\C)CCC=C(C)C	1.74% [at 35.3 µM]	
CC[N+](CC)(CCNC(=O)C(=O)NCC[N+](CC)(CC)Cc1ccccc1Cl)Cc1ccccc1Cl	0.0764% [at 35.3 µM]	
Cc1cscn1	0.148%	
CC(C)c1nc(CN(C)C(=O)N[C@H](C(=O)N[C@@H](Cc2ccccc2)C[C@H](O)[C@H](Cc2ccccc2)NC(=O)OCc2cncs2)C(C)C)cs1	-9.58% [at 35.3 µM]	
CN1C(=O)OC(C)(C)C1=O	-6.35%	
CC(C)C(O)(c1ccc(OC(F)(F)F)cc1)c1cncnc1 (stereo unspecified)	0.14%	
Cc1cccc(N(C)C(=S)Oc2ccc3c(c2)CCC3)c1	2.54% [at 35.3 µM]	
